proKLK7 act: proKLK7 zymogen activators, primary screen, biochemical, fluorescence intensity. purified proKLK7, EDANS-DABCYL substrate fluorescence; 100% is mature enzyme control, 0% vehicle. actives 0.9% (n = 370,000). activation, % at 7 µM. AID 652039, 2013;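 active means activation above the mean of all tested compounds plus 3 SD, computed per campaign excluding outliers beyond control limits, cut at about 13% in these data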
PLCb3 inh: human PLC-beta3 inhibitors, primary screen, biochemical, fluorescence. inhibition, % at 12.2 µM. Purified PLC-beta3, fluorogenic substrate. 1-phosphatidylinositol 4,5-bisphosphate phosphodiesterase beta-3 (Homo sapiens), Q01970. actives 0.18% (n = 370,000). AID 720704, 2013; in the data active means inhibition above about 11%
PLCg1 inh: PLC-gamma1 enzyme inhibitors, primary screen, biochemical, fluorescence, purified enzyme; inhibition, % at 12.2 µM; fluorogenic substrate; AID 720700, 2013; actives 0.84% (n = 370,000); 1-phosphatidylinositol 4,5-bisphosphate phosphodiesterase gamma-1 (Homo sapiens), P19174; in the data active means inhibition above about 9.5%
ADAM10 inh: human ADAM10 inhibitors, primary screen, biochemical, QFRET, HTS; Disintegrin and metalloproteinase domain-containing protein 10 (Homo sapiens), O14672; recombinant ADAM10, EDANS/DABCYL FRET peptide cleavage, 3 h; inhibition, % at 7 µM; actives 0.62% (n = 370,000); AID 720582, 2013;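 active means inhibition above a per-campaign cutoff equal to the mean of compounds falling between control-based bounds plus 3 SD, cut at about 20% in these data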
ADAM17 inh: ADAM17 inhibitors, primary screen, biochemical, QFRET; actives 0.83% (n = 370,000); Disintegrin and metalloproteinase domain-containing protein 17 (Homo sapiens), P78536; inhibition, % at 6.95 µM; recombinant ADAM17, EDANS/DABCYL FRET peptide cleavage;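 active means inhibition above the mean of compounds lying between control limits plus 3 SD, set per campaign, cut at about 8.5% in these data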
ADAM10 ctr: ADAM10 inhibitors, counter-screen for ADAM17 exosite inhibitor project, biochemical, FRET, human ADAM10 | recombinant ADAM10, EDANS/DABCYL FRET peptide cleavage, 3 h | inhibition, % at 6.95 µM | AID 743256, 2014 | shares compounds with ADAM17 inh | actives 47% (n = 2,900);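 active means mean inhibition over the triplicate runs exceeds the activity threshold set in the earlier primary screen, cut at about 20% in these data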
ADAM17 confirm: ADAM17 inhibitors, hit retest, confirmation, biochemical, QFRET peptide cleavage; AID 743257, 2014; inhibition, % at 6.95 µM; actives 65% (n = 2,900); shares compounds with ADAM17 inh; recombinant ADAM17, EDANS/DABCYL QFRET peptide cleavage;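 active means mean inhibition across replicates above the hit cutoff set in the primary screen, cut at about 8.5% in these data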
Hits are given with their value; i = inactive; nt = not tested or not shown. Only some compounds are listed: those with a hit (about 2.9% of all), similar ones and a draw of the others.

SMILES	proKLK7 act	PLCb3 inh	PLCg1 inh	ADAM10 inh	ADAM17 inh	ADAM10 ctr	ADAM17 confirm
COC(=O)C1=C(C)N=C2SC(C)C(=O)N2C1c1cccs1 (stereo not drawn)	i	i	i	i	9.6	i	i
COc1cc(COC(=O)Oc2ccc(CNC(C)=O)cc2OC)c([N+](=O)[O-])cc1OC	i	i	i	i	10.0	i	i
COc1ccc(NC(=O)C(=O)NCCC2CCCCN2S(=O)(=O)c2ccc(F)cc2)cc1 (stereo not drawn)	i	i	i	i	i	nt	nt
O=C1N[C@@H](Cc2c[nH]c3ccccc23)COC(=O)[C@@H](Cc2ccc(F)cc2)CC/C=C/C[C@@H]1CC(=O)N(CCO)Cc1ccccc1	i	i	i	i	10	59	28
CCCc1ccc(C(O)c2ncc(-c3ccccc3F)[nH]2)cc1 (stereo not drawn)	i	i	i	i	9.2	i	i
Cc1onc(-c2ccccc2Cl)c1C(=O)Nc1cccc(S(=O)(=O)N2CCOCC2)c1	i	i	i	i	i	nt	nt
C=CCOc1ccccc1C1C2=C(CC(C)(C)CC2=O)Nc2c1c(=O)n(C)c(=O)n2C (stereo not drawn)	i	i	i	i	i	nt	nt
CC(C)c1c(C(=O)N/N=C/c2ccc(C(F)(F)F)cc2)nnn1-c1nonc1N	i	i	i	i	9.8	22	14
COc1ccc(C2C3=C(N=C4SCC(=O)N42)c2ccccc2CC3)cc1 (stereo not drawn)	i	i	i	i	i	nt	nt
COc1ccc(NC(=O)c2ccc(S(=O)(=O)N3CCCCC3)cc2)cc1OC	i	i	i	i	9.0	i	10.5
O=C(Nc1cccc(S(=O)(=O)NCc2ccco2)c1)c1cc(-c2ccccc2)nc2ccccc12	i	i	i	i	10	31	17
C[C@H]1[C@@H](C(=O)N2CCCC2)Cc2nc3ccccc3nc2C[C@@H]1c1ccccc1	i	i	i	i	i	nt	nt
CCC(=O)N(CCC(c1ccccc1)c1ccco1)Cc1cccs1 (stereo not drawn)	i	i	i	i	9.8	i	i
COc1ccc(/C=C/C(=O)O)cc1Cl	i	i	i	i	i	nt	nt
O=C(CSc1nc2cc(Cl)ccc2s1)c1cc2ccccc2o1	i	i	i	i	12	i	i
c1ccc(C[n+]2c(-c3ccccc3)csc2Nc2ccccc2)cc1	i	i	i	i	i	nt	nt
Brc1ccc2nc(-c3c[nH]c4ccccc34)cn2c1	i	i	i	i	i	nt	nt
C=CC[C@@H](CC(=O)N[C@@H](CO)Cc1ccccc1)C(=O)N[C@H](COC(=O)[C@@H](CC=C)Cc1ccc(F)cc1)Cc1c[nH]c2ccccc12	i	i	i	i	i	nt	nt
CC1Sc2ccc(S(=O)(=O)N3CCC(C(=O)NCC(C)c4ccccc4)CC3)cc2NC1=O (stereo not drawn)	i	i	i	i	16	i	i
O=C(/C=C/c1ccccc1)N1CCC[C@H]1CO	i	i	i	i	i	nt	nt
CC(C)C[C@H](CO)N(Cc1ccccc1)S(=O)(=O)N(Cc1ccccc1)[C@@H](CO)CC(C)C	i	i	i	i	13.1	46.9	26.0
COC(=O)[C@]12C[C@H](CC(=O)NCc3cccc4ccccc34)C(=O)N(Cc3ccccc3)C1=C[C@H](C1CCCC1)O[C@@H]2C	i	i	i	i	i	nt	nt
CC1=CC(C)(C)N2C(=O)C3(SCC(=O)N3c3ccc(F)cc3)c3cc(C)cc1c32 (stereo not drawn)	i	i	i	i	9.5	21.3	12.5
COC(=O)[C@]1(CNC(C)=O)CC(=O)N(C)[C@@H]1c1ccccc1	i	i	i	i	i	nt	nt
Cc1cc(C)c2c(=O)[nH][nH]c2n1	i	i	i	i	12	i	i
SMILES	proKLK7 act	PLCb3 inh	PLCg1 inh	ADAM10 inh	ADAM17 inh	ADAM10 ctr	ADAM17 confirm
Cc1ccc(NC(=O)COC(=O)Cc2c[nH]c3ccccc23)cc1C	i	i	i	i	14	i	i
Cc1ccc(S(=O)(=O)CNC(=S)c2cccc(Cl)c2)cc1	i	i	i	i	11	48	26
Clc1ccccc1Sc1cnc2ccccc2n1	i	i	i	i	8.8	i	i
Cc1nc(SCC(N)=O)[nH]c(=O)c1C	nt	i	i	i	i	nt	nt
CN(C)CCCNC(=O)CC1C[C@H](C(=O)N2CCCCC2)[C@@]2(CCc3ccccc3)c3[nH]c4ccccc4c3CCN2C1=O (stereo partly drawn)	i	i	i	i	i	nt	nt
CC(=O)N1CCc2c(sc(NC(=O)Cc3ccc(C)cc3C)c2C#N)C1	i	i	i	i	i	nt	nt
O=C1Nc2ccccc2C12Nc1ccccc1-c1nc3ccccc3n12 (stereo not drawn)	i	i	i	i	i	nt	nt
O=C(Nc1ccccc1)C1=C[C@@H](C2CC2)C[C@@H](OCCCCO)O1	i	i	i	i	i	nt	nt
Cc1cc(S(=O)(=O)N2CCC3(CC2)OCCN3S(=O)(=O)c2cccs2)ccc1F	i	i	i	i	12.4	i	9.2
C=CCNc1sc(C(=O)c2ccccc2)c(N)c1C#N	i	i	i	i	i	nt	nt
S=C(NCc1ccco1)N1CCN(c2ccccn2)CC1	i	i	i	i	i	nt	nt
COc1ccccc1N1CCN(C(=O)c2ccccc2N(C)S(=O)(=O)c2ccc(C)cc2)CC1	i	i	i	i	i	nt	nt
O=C1OCCN1C(=O)[C@H]1[C@H](c2ccc([N+](=O)[O-])cc2)C(c2ccccc2)=NN1c1ccc(Br)cc1	i	i	i	i	11	i	12
Oc1c(C(Nc2ccccn2)c2cccnc2)cc(Cl)c2cccnc12 (stereo not drawn)	i	i	i	i	11	26	16
Cc1ccc(S(=O)(=O)N2CCN(C(=O)COC(=O)c3ncc(Cl)c(Cl)c3Cl)CC2)c(C)c1	i	i	i	i	9.0	i	8.9
O=C(c1ccco1)N1CCN(c2ccccc2F)CC1	i	i	i	i	i	nt	nt
CC(C)[C@H]1COCCS(=O)(=O)N1Cc1ccccc1-c1cccc2c1oc1ccccc12	i	i	i	i	11	i	i
COc1ccc(C2C3=C(N=C4SCC(=O)N42)c2ccccc2CC3)cc1OC (stereo not drawn)	i	i	i	i	9.3	i	i
COc1ccc(S[C@]2(C(=O)N3CCN(c4ncccn4)CC3)CC(=O)N(c3ccccc3)[C@@H]2c2ccc(OC)cc2)cc1	i	i	i	i	i	nt	nt
CCN(CC)S(=O)(=O)c1ccc(C(=O)NCC(=O)NCc2ccc3c(c2)OCO3)cc1	i	i	i	i	i	nt	nt

High-throughput results (PubChem BioAssay)
